Values joined by “and” are separate entries in the source; they are usually repeats but may differ in a detail not shown here. Identical values can stand only once. Active and inactive are the calls of the source.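 Rule for the calls, unless noted: active = thallium flux through the channel raised or lowered by more than 3 SD from vehicle-only wells, actives on both sides; inactive = the rest.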
Experiments:
[1] = signal quenchers or enhancers, Cy5 substrate/SSB – biochemical, NIH Clinical Collection, E. coli SSB, artefact control for HCV NS3 helicase inhibitor project (AID 743268; call rule not given here); conditions: Cy5-oligo bound E. coli SSB, fluorescence interference
[2] = test system: Hepatitis C virus NS3 helicase; experiment: blockers of NS3h binding to DNA – biochemical, fluorescence polarization, NIH Clinical Collection, primary screen (AID 743270; call rule not given here); conditions: NS3 helicase binding to Cy5-dT15 DNA, stronger effect = higher value, concentration not given here
[3] = molecular target: Single-stranded DNA-binding protein (Escherichia coli (strain K12)) (UniProt P0AGE0); experiment: SSB-ssDNA binding inhibitors – biochemical, fluorescence polarization, NIH Clinical Collection, counter-screen for HCV NS3 helicase inhibitor project (AID 743271; in the data active = inhibition above about 28%); conditions: E. coli SSB-DNA binding, stronger effect = higher value, concentration not given here
[4] = compounds distorting NS3 helicase fluorescence signal – biochemical, NIH Clinical Collection, artefact control for HCV NS3 helicase inhibitor project (AID 743272; call rule not given here;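 note: HCV NS3 helicase with a Cy5 labelled single stranded DNA probe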); conditions: fluorescence interference counterscreen, HCV NS3 helicase assay; stronger effect = lower value
[5] = molecular target: 6-phosphogluconate dehydrogenase, decarboxylating (Homo sapiens) (UniProt P52209); experiment: inhibition of human phosphogluconate dehydrogenase – biochemical, recombinant enzyme, NADPH absorbance, primary screen (AID 1159550;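 active = at least 20% inhibition of 6-phosphogluconate dehydrogenase activity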); conditions: recombinant 6PGD, NADPH absorbance 341 nm; at 10 µM; stronger effect = higher value
Sequence of 6-phosphogluconate dehydrogenase, decarboxylating (Homo sapiens) (P52209 whole entry, looked up): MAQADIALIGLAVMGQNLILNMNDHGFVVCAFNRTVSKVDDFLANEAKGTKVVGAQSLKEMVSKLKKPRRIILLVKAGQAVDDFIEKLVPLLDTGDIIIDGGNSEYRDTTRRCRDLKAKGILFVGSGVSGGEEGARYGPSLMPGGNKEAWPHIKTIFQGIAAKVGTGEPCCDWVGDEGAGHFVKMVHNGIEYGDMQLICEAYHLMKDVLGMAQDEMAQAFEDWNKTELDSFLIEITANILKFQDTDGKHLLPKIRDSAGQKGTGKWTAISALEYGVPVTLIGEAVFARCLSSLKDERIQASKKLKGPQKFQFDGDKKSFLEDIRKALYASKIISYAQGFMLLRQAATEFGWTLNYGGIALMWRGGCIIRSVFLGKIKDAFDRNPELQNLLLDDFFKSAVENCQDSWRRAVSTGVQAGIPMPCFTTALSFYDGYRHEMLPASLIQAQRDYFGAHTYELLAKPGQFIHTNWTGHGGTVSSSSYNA

[6] = modulation of C. elegans fzo-1 (AID 1259413; call rule not given here;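 note: fzo-1 mutant C. elegans worms in liquid wells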); conditions: C. elegans fzo-1 modulator screen, mean read-out; stronger effect = higher value
[7] = EMT-state selective cytotoxicity in co-culture – imaging, PC-3E GFP, TEM4-18 mCherry, primary screen (AID 1345086;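 active = compounds killing one labelled cell type while sparing the other, by normalised counts and ratio limits, not self-fluorescent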;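 for all read-outs here: cells exposed to compound for 72 h before imaging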;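 for red/green cell ratio (normalised): normalised mesenchymal count divided by normalised epithelial count so high means epithelial killing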); conditions: PC-3E GFP / TEM4-18 mCherry co-culture, imaging cell counts, at 1 µM; for red/green cell ratio (normalised): actives lie on both sides, counts scaled to control wells, 1 = unselective
[8] = MELAS cybrid and Rieske KO viability enhancers – cell-based, MELAS cybrids, Rieske KO mouse fibroblasts, CellTiter-Glo, primary screen (AID 1508586;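 active = mean z-score across replicates of 1.96 or higher in either the MELAS or the Rieske mutant cell line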;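 note: z relative to plate mean and SD of compound and empty wells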); conditions: low glucose
F380Y = experiment: BK channel mutant inhibitors and activators – cell-based, U2OS BacMam, thallium flux, beta subunits, selectivity assay, profiling panel (AID 1259406); conditions: U2OS BacMam BK variants, at 30 µM;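 note: initial slope of Thallos dye fluorescence rise after thallium is added; log ratio against the mean of 0.3% DMSO vehicle wells on the same plate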
F380Y/beta1 = experiment: as above; conditions: U2OS BacMam BK variants, at 30 µM
F380Y/beta2Delta = experiment: as above; conditions: U2OS BacMam BK variants, at 30 µM
F380Y/beta4 = experiment: as above; conditions: U2OS BacMam BK variants, at 30 µM
[9] = molecular target: Calcium-activated potassium channel subunit alpha-1 (Homo sapiens) + Leucine-rich repeat-containing protein 26 (Homo sapiens) (UniProt Q12791+Q2I0M4); experiment: as above; conditions: U2OS BacMam BK variants, F380Y/Slo1WT/gamma1, at 30 µM
Sequence of Calcium-activated potassium channel subunit alpha-1 (Homo sapiens) + Leucine-rich repeat-containing protein 26 (Homo sapiens) (Q2I0M4 whole entry, looked up, one chain of several): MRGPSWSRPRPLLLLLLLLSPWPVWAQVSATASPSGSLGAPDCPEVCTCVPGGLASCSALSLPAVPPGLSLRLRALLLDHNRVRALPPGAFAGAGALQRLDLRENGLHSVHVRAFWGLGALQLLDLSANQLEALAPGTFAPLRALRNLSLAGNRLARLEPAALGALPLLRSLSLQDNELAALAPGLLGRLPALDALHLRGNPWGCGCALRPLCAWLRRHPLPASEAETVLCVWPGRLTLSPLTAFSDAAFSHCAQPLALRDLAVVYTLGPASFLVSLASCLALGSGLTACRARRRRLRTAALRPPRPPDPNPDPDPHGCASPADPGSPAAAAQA

R275C = experiment: as above; conditions: U2OS BacMam BK variants, at 30 µM
R275C/beta1 = experiment: as above; conditions: U2OS BacMam BK variants, at 30 µM
R275C/beta2Delta = experiment: as above; conditions: U2OS BacMam BK variants, at 30 µM
[10] = P. berghei load reduction in hepatocytes – cell-based, HepG2, luciferase luminescence, HepG2 viability, primary screen (AID 624349; in the data active = parasite load remaining mostly below about 12%, no sharp cut-off; inactive = mostly above about 10%;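 note: 100% = mean of DMSO negative control wells on the same plate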); conditions: P. berghei liver stage in HepG2, luciferase luminescence, concentration not given here; parasite load remaining: stronger effect = lower value; viability: measured here: HepG2 viability without parasites
[11] = viability loss with induced miR-34 in A549 – imaging, A549 dox-inducible miR-34, nuclei and caspase counts, primary screen (AID 1347080;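 active = compounds whose cell count with miR-34 switched on is under 0.7 times the count with it off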); conditions: A549 miR-34 inducible, Hoechst nuclei count, 48 h
[12] = molecular target: Mitogen-activated protein kinase 7 (Homo sapiens) (UniProt Q13164); experiment: Gal4-ERK5 driven luciferase induction – cell-based, HTS, primary screen (AID 1508626;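 active = luciferase signal above three times the same-plate solvent-only control wells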;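 note: luciferase driven by Gal4-ERK5 fusion binding five Gal4 sites before minimal TATA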); conditions: HeLa Gal4-ERK5 transactivation, 18 h, at 5 µM, stronger effect = higher value
Sequence of Mitogen-activated protein kinase 7 (Homo sapiens) (Q13164 whole entry, looked up, the tested form may be a part): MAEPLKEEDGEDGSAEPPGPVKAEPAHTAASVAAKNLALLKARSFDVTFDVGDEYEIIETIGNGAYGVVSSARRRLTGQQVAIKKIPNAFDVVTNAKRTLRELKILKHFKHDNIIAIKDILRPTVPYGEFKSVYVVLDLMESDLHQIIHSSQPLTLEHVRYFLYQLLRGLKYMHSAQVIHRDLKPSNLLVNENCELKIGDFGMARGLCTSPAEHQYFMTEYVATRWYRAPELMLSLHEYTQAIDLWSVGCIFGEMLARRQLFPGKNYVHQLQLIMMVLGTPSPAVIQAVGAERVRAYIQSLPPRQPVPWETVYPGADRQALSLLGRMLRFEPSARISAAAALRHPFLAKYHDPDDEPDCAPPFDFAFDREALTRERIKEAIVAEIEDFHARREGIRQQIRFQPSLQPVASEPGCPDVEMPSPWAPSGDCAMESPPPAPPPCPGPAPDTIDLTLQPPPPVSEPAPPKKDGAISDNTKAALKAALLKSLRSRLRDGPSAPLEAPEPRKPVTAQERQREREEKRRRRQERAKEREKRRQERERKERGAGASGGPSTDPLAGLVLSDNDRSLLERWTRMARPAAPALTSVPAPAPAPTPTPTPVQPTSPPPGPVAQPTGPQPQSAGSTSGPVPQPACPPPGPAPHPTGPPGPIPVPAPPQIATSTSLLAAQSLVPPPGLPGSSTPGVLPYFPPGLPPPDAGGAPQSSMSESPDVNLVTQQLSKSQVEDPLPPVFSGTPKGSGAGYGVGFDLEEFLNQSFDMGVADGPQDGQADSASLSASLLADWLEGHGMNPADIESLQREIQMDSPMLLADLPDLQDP

[13] = measured here: epithelial PC-3E GFP cell survival
[14] = measured here: mesenchymal TEM4-18 mCherry cell survival
[15] = MELAS cybrid survival, CellTiter-Glo 48 h, stronger effect = higher value
[16] = Rieske KO mouse fibroblast survival, CellTiter-Glo 72 h
[17] = stronger effect = lower value, cell number ratio, induced over uninduced
[18] = measured here: relative caspase fold change +Dox/-Dox
[19] = measured here: total cells with miR-34 induction, stronger effect = lower value
[20] = measured here: total cells without miR-34 induction

CN(C)CCC(c1ccc(Cl)cc1)c1ccccn1 (configuration not stated)
0.93: normalised cell number [7, 14]
inactive: fluorescence ratio [1] 1.05 | inhibition [2] -1.98% | inhibition [3] -3.95% | fluorescence ratio [4] 1.02 | inhibition [5] 14.7% | mean signal [6] 225 | red/green cell ratio (normalised) [7] 1.02 | z-score [8, 15] -0.0722 and 0.91 and 0.217 | log fold change Tl+ flux (F380Y) 0.0819 | log fold change Tl+ flux (F380Y/beta1) -0.0189 | log fold change Tl+ flux (F380Y/beta2Delta) 0.0184 | log fold change Tl+ flux (F380Y/beta4) 0.0511 | log fold change Tl+ flux [9] -0.0284 | log fold change Tl+ flux (R275C) -0.059 | log fold change Tl+ flux (R275C/beta2Delta) 0.0118
0.675 and 0.216 and -0.121: z-score [8, 16]
active: log fold change Tl+ flux (R275C/beta1) 0.0906
0.91: normalised cell number [7, 13]

C=CC1=C(C(=O)O)N2C(=O)[C@@H](NC(=O)/C(=N\O)c3csc(N)n3)[C@H]2SC1 (stereo in doubt)
0.89: normalised cell number [7, 13]
inactive: parasite load remaining [10] 166% and 48.1% | inhibition [5] -2.05% | mean signal [6] 293 | red/green cell ratio (normalised) [7] 1.17 | fold change [11, 17] 0.92 | z-score [8, 15] -0.152 | luciferase signal [12] 264 AU
-0.423: z-score [8, 16]
87.7% and 99.2%: viability [10]
4.11: fold change [11, 18]
12500: cell count [11, 19]
1.04: normalised cell number [7, 14]
13600: cell count [11, 20]

CC(=O)OCC(=O)[C@@]1(O)CC[C@H]2[C@@H]3CCC4=CC(=O)CC[C@]4(C)[C@H]3[C@@H](O)C[C@@]21C
7860 and 8520: cell count [11, 20]
0.523 and 1.29: fold change [11, 18]
0.874 and 1.08: z-score [8, 16]
7330 and 6560: cell count [11, 19]
130% and 68%: viability [10]
inactive: parasite load remaining [10] 82.4% and 26% | fluorescence ratio [1] 0.96 | inhibition [2] -0.45% | inhibition [3] 1.81% | fluorescence ratio [4] 0.96 | inhibition [5] 8.37% | fold change [11, 17] 0.933 and 0.77 | z-score [8, 15] 0.499 and 0.396 | luciferase signal [12] 36 AU | log fold change Tl+ flux (F380Y) -0.0118 | log fold change Tl+ flux (F380Y/beta1) -0.0206 | log fold change Tl+ flux (F380Y/beta2Delta) 0.0163 | log fold change Tl+ flux (F380Y/beta4) 0.0297 | log fold change Tl+ flux [9] 0.0135 | log fold change Tl+ flux (R275C) -0.0512 | log fold change Tl+ flux (R275C/beta1) -0.0363 | log fold change Tl+ flux (R275C/beta2Delta) -0.0239

CNCCC=C1c2ccccc2CCc2ccccc21
active: log fold change Tl+ flux (F380Y) 0.169 | log fold change Tl+ flux (F380Y/beta2Delta) 0.217 | log fold change Tl+ flux (F380Y/beta4) 0.255 | log fold change Tl+ flux (R275C/beta1) 0.165 | log fold change Tl+ flux (R275C/beta2Delta) 0.126
-0.307: z-score [8, 16]
1.12: normalised cell number [7, 13]
1.26: normalised cell number [7, 14]
inactive: fluorescence ratio [1] 1.02 | inhibition [2] -5.91% | inhibition [3] -4.29% | fluorescence ratio [4] 0.99 | inhibition [5] -10.4% | mean signal [6] 233 | red/green cell ratio (normalised) [7] 1.12 | z-score [8, 15] -0.337 | luciferase signal [12] 120 AU | log fold change Tl+ flux (F380Y/beta1) 0.0784 | log fold change Tl+ flux [9] 0.00764 | log fold change Tl+ flux (R275C) 0.0226

CCCC1O[C@@H]2C[C@H]3[C@@H]4CCC5=CC(=O)C=C[C@]5(C)[C@H]4[C@@H](O)C[C@]3(C)[C@]2(C(=O)CO)O1 (some centres not stated)
active: log fold change Tl+ flux (F380Y) 0.198 | log fold change Tl+ flux (F380Y/beta1) 0.126 | log fold change Tl+ flux (F380Y/beta2Delta) 0.159 | log fold change Tl+ flux (R275C/beta1) 0.133 | log fold change Tl+ flux (R275C/beta2Delta) 0.115
inactive: parasite load remaining [10] 14% and 67.2% and 78.7% | fluorescence ratio [1] 1.05 | inhibition [2] -1.36% | inhibition [3] 1.05% | fluorescence ratio [4] 0.99 | inhibition [5] -12.1% | z-score [8, 15] -0.382 | luciferase signal [12] 96 AU | log fold change Tl+ flux (F380Y/beta4) 0.0417 | log fold change Tl+ flux [9] 0.0553 | log fold change Tl+ flux (R275C) 0.0776
116% and 115% and 75.3%: viability [10]
-0.0716: z-score [8, 16]

CC1=C(CCC(=O)O)c2cc3nc(cc4[nH]c(cc5[nH]c(cc1n2)c(C)c5C(C)O)c(C)c4C(C)O)C(C)=C3CCC(=O)O (configuration not stated)
1.29: normalised cell number [7, 14]
0.93: normalised cell number [7, 13]
inactive: inhibition [5] 12.1% | red/green cell ratio (normalised) [7] 1.39

— PubChem BioAssay
